Screens as filed in PubChem.
Only some compounds are listed: those with a hit (about 1.5% of all), similar ones and a draw of the others.
Integrin act MD = integrin-mediated muscular dystrophy alleviation activation; alpha7betagal myoblasts, beta-gal FDG fluorescence, 48 h; Potency, µM (series often up to 38.3 µM), usual class: activators; 350,000 tested, 0.064% active; AID 624291; note: nearly all actives have a fitted effect of over 60% in size
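alpha7betagal+/- myoblasts (passage 13, 250/well) treated 48 h at 37C with compounds at 1:260 dilution of DMSO stock. Lysed, then beta-galactosidase activity read as FDG fluorescence (ex 480/em 540) after 30 min, with pre-read for autofluorescence.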
Nrf2 ARE act = Nrf2 pathway activation | 410,000 tested, 0.31% active | Potency, µM (top dose mostly 46.1 µM), usual class: activators | AREc32 ARE-luciferase reporter (MCF7-derived line), luminescence, 24 h; note: nearly all actives have a fitted effect of over 65% in size
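Quantitative high-throughput format: AREc32 reporter cells, 1000 per well, received compound by pin transfer and were incubated 24 hr at 37 deg C, 5% CO2, before Steady-Glo luminescence detection.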
ALOX12 inh = blocks human arachidonate 12S-lipoxygenase; purified 12hLO, xylenol orange hydroperoxide absorbance; Potency, µM (series often up to 108 µM), usual class: inhibitors; P18054; 580,000 tested, 1.1% active
Target sequence (P18054 whole entry, looked up): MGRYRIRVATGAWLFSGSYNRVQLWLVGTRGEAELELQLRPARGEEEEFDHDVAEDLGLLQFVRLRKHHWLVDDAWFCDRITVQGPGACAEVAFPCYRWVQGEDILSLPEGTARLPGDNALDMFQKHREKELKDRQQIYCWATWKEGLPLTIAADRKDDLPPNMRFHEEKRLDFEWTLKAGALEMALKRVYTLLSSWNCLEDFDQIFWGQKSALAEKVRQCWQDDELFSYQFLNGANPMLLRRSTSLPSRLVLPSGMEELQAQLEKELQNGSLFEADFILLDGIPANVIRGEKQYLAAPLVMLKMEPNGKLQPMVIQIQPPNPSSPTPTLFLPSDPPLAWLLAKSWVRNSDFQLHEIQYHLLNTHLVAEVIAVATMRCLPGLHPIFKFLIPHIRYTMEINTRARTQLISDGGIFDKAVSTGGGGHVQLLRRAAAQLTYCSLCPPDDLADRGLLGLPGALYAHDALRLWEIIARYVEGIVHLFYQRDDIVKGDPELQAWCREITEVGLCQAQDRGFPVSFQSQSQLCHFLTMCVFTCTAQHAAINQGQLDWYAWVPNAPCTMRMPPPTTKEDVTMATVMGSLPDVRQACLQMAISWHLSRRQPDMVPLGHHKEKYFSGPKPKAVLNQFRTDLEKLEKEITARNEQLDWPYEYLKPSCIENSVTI
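Purified human 12hLO at 150 nM in 25 mM Hepes, 0.01% Triton X-100, pH 7.0, preincubated 15 min at room temperature with compound. Reaction started with 40 uM arachidonic acid, 30 min at room temperature. Hydroperoxide measured by Fe-xylenol orange, 573/405 nm absorbance ratio.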
IL-2 act = activators of IL-2. IL-2 activation reporter assay, cell-based qHTS; stimulated with anti-CD3/CD4/CD28 beads; in transgenic mouse T cells. activation, % (series mostly up to about 46 µM). 360,000 tested, 0.065% active; in the data active = activation above about 50%; inconclusive = mostly about 30% to 49%
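First, unstimulated transgenic mouse T cells were exposed to compound for 60 min. Next, anti-CD3/anti-CD4-coated beads with anti-CD28 were added. Finally, after 18 h at 37 degrees C, EGFP and DsRed were imaged.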
uPA surface inh = blocks generation of uPA at the cell surface; 330,000 tested, 0.31% active; cell surface uPA generation assay, qHTS; Potency, µM (highest dose often 38.3 µM), usual class: inhibitors; active = well fitted inhibition curve with a large enough effect; inconclusive = small, poorly fitted or top-dose-only effect; inactive = no such curve, though single readings can be large or run the other way; tested in mouse RAW 264.7 cells; note: nearly all actives have a fitted effect of over 55% in size
Numbers stand for hits; . = inactive; ? = inconclusive; / = no result shown; ! = a repeat was not active; [ ] = remark or other dose. Unless noted, calls come from the whole dose curve; as a rule, active = well fitted curve in the direction sought with a large enough effect; inconclusive = small, poorly fitted or top-dose-only effect, or another doubt; inactive = no such curve, though single readings can be large; an effect the other way counts as inactive or inconclusive.

SMILES | Integrin act MD | Nrf2 ARE act | ALOX12 inh | IL-2 act | uPA surface inh
CCCc1nc(C)cc(N2CCC(NCCc3ccc(Cl)cc3)CC2)n1 | / | / | 8.9µM | / | /
COc1cccc(CN2CCC3(C2)NC(=O)c2ccccc2O3)c1 (configuration not stated) | / | / | . | / | /
CC(=O)c1ccc(NC(=O)CSc2nnc(-c3ccco3)c(-c3ccco3)n2)cc1 | . | ? | ? | . | .
O=C(Nc1ccc(Cl)cn1)c1cccc2ccccc12 | . | . | . | . | 8.9µM
COc1ccc(C)cc1NC(=O)NC(c1ccccc1)c1nnc(-c2ccccc2Cl)o1 (configuration not stated) | / | / | . | / | /
CN(C)c1ccc(CN2CCC3(CC2)COc2ccccc2C(=O)N3)cc1 | / | / | 40µM | / | /
Nc1cc(C(=O)N2CCc3onc(-c4ccc(-c5ccccc5)cc4)c3C2)[nH]n1 | / | / | . | / | /
Clc1c(-c2ccccc2)nc2ccccn12 | . | 11.2µM | . | . | .
CC1CCCN(C(=O)c2cc(-c3cnn(CCO)c3)nc3cc(Cl)ccc23)C1 (configuration not stated) | / | / | . | / | /
Cc1ccccc1NC(=O)CN1C(=O)S/C(=C\c2ccc(-c3cc(C(=O)O)ccc3C)o2)C1=O | . | . | ? | 77 | .
Cc1ccc(C(=O)NCCc2ccccc2)cn1 | / | / | . | / | /
Nc1nc(SCc2ccc(Cl)cc2Cl)nc2nc3c(cc12)CCCC3 | . | . | ? | 82 | .
O=C(Cn1cc(C2CCCNC2)nn1)N1CCCC1 (configuration not stated) | / | / | . | / | /
Cc1ccccc1NC(=S)NCCc1ccccc1 | . | . | ? | . | .
COc1cccc(/C=C2\SC(=O)N(CC(=O)NC3C=CS(=O)(=O)C3)C2=O)c1 (configuration not stated) | . | 16µM | . | . | .
O=C(NC(=S)Nc1ccc(Cl)c(C(=O)O)c1)c1ccc(OCc2ccccc2)cc1 | . | . | 3.55µM | . | .
O=C(CSc1nnc(-c2cccnc2)n1Cc1ccco1)N1c2ccccc2Sc2ccccc21 | . | . | 32µM | . | /
CC1CCCC/C1=N\NC(=O)CCC(=O)Nc1ccc(Br)cc1 (configuration not stated) | / | / | . | / | /
O=C(O)c1ccc(Cl)c(NC(=S)NC(=O)c2cccc(COc3ccccc3)c2)c1 | . | . | . | . | .
O=C1/C(=C/c2ccncc2)Cc2ccccc21 | . | . | . | . | .
O=c1c(C(c2c(O)nc3n(c2=O)CCS3)c2cccc3ccccc23)c(O)nc2n1CCS2 | . | . | 32µM | . | .
CC(=O)c1sc(N/N=C\c2c(O)ccc3ccccc23)nc1C | . | . | 39.8µM | . | .
Cc1ccsc1C1C=C(c2cccc(Br)c2)Nc2ncnn21 (configuration not stated) | . | 7.9µM | / | . | .
O=C(Nc1ccccc1SC(=O)c1ccccc1)c1ccccc1 | . | ? | 5.62µM | . | /
CC1(C)C2CC=C(/C=N/NC(=S)NCc3ccccc3)C1C2 (configuration not stated) | / | / | 35µM | / | /
SMILES | Integrin act MD | Nrf2 ARE act | ALOX12 inh | IL-2 act | uPA surface inh
CC(CCN1CCC(CN2C(=S)NCC2Cc2ccccc2)CC1)c1ccccc1 (configuration not stated) | . | . | ? | . | .
CCCCCCc1ccc(-c2ccc(C(=O)OCC)cc2)nc1 | / | / | . | / | /
CCn1c(/C=C/c2ccccc2)nc2ccccc2c1=O | . | 3.5µM | . | . | ?
Nc1ccc(-c2nc3ccc(N)cc3o2)cc1 | . | . | . | . | 7.94µM
Cc1ccc(C)c(SCC(=O)OCC(=O)Nc2ncc(C(F)(F)F)cc2Cl)c1 | . | . | ? | . | .
C/C(=N\NC(N)=S)c1cccc([N+](=O)[O-])c1 | / | / | . | / | /
N#C/C(=C\c1ccc(N2CCOCC2)o1)c1nc2ccccc2[nH]1 | . | . | . | ? | .
COCCn1cnnc1SCc1ccc(F)cc1Cl | / | / | . | / | /
COc1cc(NC(=S)Nc2ccccn2)cc(OC)c1OC | . | . | ? | . | .
O=C(/C=C/c1ccc(-c2ccccc2[N+](=O)[O-])o1)c1ccc(Br)cc1 | . | 2.51µM | . | . | /
CN(Cc1ccc(F)cc1)Cc1cnc(S(C)(=O)=O)n1CCCc1ccccc1 | / | / | . | / | /
O=C1c2ccccc2NC(c2ccc(-c3ccc(Br)cc3)o2)N1O (configuration not stated) | .[7.66 µM] | . | 20µM | . | /
O=C(Nc1ccc(-c2noc(/C=C/c3ccccc3)n2)cc1)c1ccc(Br)o1 | / | / | 28µM | / | /
